Data as given in PubChem BioAssay.
For part of these data: Potency and affinity values are given separately. Calls of active or inactive are those of the source. Unless noted, no rule for the calls is given here.

Experiments:
[1] = antimalarial activity against Dd2 strain (AID 2302;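 active = growth inhibition above 50% at the single 2 µM test dose, taken to imply half-maximal potency below 2 µM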;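 also: 0% = DMSO untreated growth and 100% = chloroquine plus artemisinin killed control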); conditions: P. falciparum Dd2 in RBCs, LDH growth readout, 72 h; at 2 µM; stronger effect = higher value
[2] = human hepatoma cell viability loss – ATP luminescence, cytotoxicity control for P. falciparum antimalarial project, primary screen (AID 2303;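 active = inhibition above 50%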;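 also: 0% = DMSO wells and 100% = digitonin-killed cells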); conditions: HepG2 viability, 24-48 h, at 10 µM, stronger effect = higher value
[3] = molecular target: L-lactate dehydrogenase (Plasmodium falciparum (isolate CDC / Honduras)) (UniProt Q27743); assay: PfLDH activity inhibition – cell lysate, 3D7 strain, counter-screen for P. falciparum growth inhibition project (AID 2304);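 also: 0% = vehicle and 100% = reference inhibitor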; conditions: P. falciparum 3D7 crude extract, LDH APAD/NBT absorbance; at 2 µM; stronger effect = higher value
[4] = inhibition of 3D7 malaria parasite growth – strain 3D7 (AID 2306);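 also: 0% = DMSO wells and 100% = chloroquine plus artemisinin control wells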; conditions: P. falciparum 3D7 erythrocytic growth, LDH absorbance, 72 h; at 2 µM; stronger effect = higher value
[5] = molecular target: Calcium-dependent protein kinase 1 (Plasmodium falciparum (isolate 3D7)) (UniProt P62344); assay: PfCDPK1 kinase inhibitors, biochemical, TCAMS library (AID 1159585; cut-off not given, nearly all actives have IC50 up to about 0.98 µM;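 also: inhibitors leave more ATP so luminescence rises with inhibition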); conditions: recombinant PfCDPK1, Kinase-Glo ATP depletion luminescence
[6] = molecular target: Plasmodium falciparum protein kinase 6 (PK6, PF3D7_1337100) (UniProt Q8IDW1); assay: PfPK6 kinase inhibitors, biochemical, TCAMS library (AID 1159586); conditions: recombinant PfPK6, Kinase-Glo ATP depletion luminescence
[7] = molecular target: Protein kinase 7 (PK7), Plasmodium falciparum 3D7 (PF3D7_0213400) (UniProt Q7YTF7); assay: inhibition of Plasmodium PK7 catalytic activity – biochemical, TCAMS antimalarial set, Kinase-Glo luminescence (AID 1159587); conditions: recombinant PfPK7, Kinase-Glo ATP depletion luminescence
[8] = molecular target: Calcium-dependent protein kinase 4 (Plasmodium falciparum (isolate 3D7)) (UniProt Q8IBS5); assay: PfCDPK4 kinase inhibitors, biochemical, TCAMS library (AID 1159588; cut-off not given, nearly all actives have IC50 up to about 0.91 µM); conditions: recombinant PfCDPK4, Kinase-Glo ATP depletion luminescence
Chain of Calcium-dependent protein kinase 4 (Plasmodium falciparum (isolate 3D7)) (Q8IBS5 whole entry, looked up): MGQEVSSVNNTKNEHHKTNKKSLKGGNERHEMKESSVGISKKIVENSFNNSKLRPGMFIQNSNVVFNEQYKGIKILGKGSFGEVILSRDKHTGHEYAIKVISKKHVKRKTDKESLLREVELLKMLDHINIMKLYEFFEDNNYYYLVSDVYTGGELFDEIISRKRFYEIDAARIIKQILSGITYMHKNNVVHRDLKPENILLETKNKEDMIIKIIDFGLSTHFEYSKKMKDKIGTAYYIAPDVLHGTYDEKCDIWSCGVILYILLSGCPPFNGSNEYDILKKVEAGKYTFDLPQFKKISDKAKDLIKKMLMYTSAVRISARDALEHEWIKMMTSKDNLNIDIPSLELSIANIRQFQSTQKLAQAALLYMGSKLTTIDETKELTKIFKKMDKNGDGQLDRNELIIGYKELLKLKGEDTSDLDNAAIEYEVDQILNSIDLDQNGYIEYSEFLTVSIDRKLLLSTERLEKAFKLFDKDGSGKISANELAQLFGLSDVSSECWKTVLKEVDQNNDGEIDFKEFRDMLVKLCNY

Chain of Protein kinase 7 (PK7), Plasmodium falciparum 3D7 (PF3D7_0213400) (Q7YTF7 1-343): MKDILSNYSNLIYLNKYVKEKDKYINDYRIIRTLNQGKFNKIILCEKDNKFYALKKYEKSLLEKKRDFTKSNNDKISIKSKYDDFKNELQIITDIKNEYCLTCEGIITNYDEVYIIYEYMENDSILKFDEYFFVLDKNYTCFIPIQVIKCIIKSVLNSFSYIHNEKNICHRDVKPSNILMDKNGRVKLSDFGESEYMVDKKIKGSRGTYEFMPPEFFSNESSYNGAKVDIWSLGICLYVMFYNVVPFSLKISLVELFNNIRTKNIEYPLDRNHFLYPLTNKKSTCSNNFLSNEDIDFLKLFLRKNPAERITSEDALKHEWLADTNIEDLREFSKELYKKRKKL
Chain of Calcium-dependent protein kinase 1 (Plasmodium falciparum (isolate 3D7)) (P62344 whole entry, looked up): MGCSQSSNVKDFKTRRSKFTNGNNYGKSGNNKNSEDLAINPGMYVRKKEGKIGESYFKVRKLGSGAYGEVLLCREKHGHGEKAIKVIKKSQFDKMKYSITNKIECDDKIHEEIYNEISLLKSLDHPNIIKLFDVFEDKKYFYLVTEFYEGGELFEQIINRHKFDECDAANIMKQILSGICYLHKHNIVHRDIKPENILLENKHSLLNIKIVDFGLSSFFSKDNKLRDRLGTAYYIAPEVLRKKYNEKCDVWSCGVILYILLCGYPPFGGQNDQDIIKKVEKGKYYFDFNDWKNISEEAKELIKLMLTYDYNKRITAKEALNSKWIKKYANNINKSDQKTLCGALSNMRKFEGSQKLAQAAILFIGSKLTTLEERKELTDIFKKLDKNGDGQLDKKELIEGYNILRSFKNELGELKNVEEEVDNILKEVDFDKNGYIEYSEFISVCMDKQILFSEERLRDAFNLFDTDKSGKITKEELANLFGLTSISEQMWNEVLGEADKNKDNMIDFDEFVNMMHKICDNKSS
Chain of L-lactate dehydrogenase (Plasmodium falciparum (isolate CDC / Honduras)) (Q27743 whole entry, looked up): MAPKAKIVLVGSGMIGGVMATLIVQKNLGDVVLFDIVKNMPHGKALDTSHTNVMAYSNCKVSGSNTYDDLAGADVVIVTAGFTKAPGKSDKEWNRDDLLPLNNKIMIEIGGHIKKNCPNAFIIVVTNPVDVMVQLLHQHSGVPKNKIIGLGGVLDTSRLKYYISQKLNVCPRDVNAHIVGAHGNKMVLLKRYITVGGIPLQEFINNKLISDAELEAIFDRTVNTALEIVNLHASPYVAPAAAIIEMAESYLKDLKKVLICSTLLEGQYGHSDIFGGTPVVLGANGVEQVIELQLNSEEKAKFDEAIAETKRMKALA
Chain of Plasmodium falciparum protein kinase 6 (PK6, PF3D7_1337100) (Q8IDW1 1-305): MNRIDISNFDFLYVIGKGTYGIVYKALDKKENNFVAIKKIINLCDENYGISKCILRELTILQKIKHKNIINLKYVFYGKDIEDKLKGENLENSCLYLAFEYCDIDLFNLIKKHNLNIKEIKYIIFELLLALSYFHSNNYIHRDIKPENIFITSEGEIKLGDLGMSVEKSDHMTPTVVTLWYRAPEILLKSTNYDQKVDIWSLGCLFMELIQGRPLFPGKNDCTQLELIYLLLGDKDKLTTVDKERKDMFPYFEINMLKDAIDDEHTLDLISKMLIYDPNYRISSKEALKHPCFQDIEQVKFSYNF

Cn1nc(C(F)(F)F)c(-c2ccc(Br)cc2)c1NC(=O)Nc1ccc(F)cc1F
active: growth inhibition [1] 99% | growth inhibition [4] 99%
inactive: inhibition [2] 16% | inhibition [3] 0% | outcome [5] | outcome [6] | outcome [7] | outcome [8]

CCNc1cc(C(=O)N[C@@H](Cc2ccccc2)[C@H](O)CNC2(Cc3cccc(Cl)c3)CCC2)cc(N2CCCCS2(=O)=O)c1
inactive: inhibition [2] 22% | inhibition [3] 1% | outcome [5] | outcome [6] | outcome [7] | outcome [8]
active: growth inhibition [1] 83% | growth inhibition [4] 95%

CCCCCCNC(=O)C(N)CCCC(N)C(=O)NCCCCCC (configuration not stated)
inactive: growth inhibition [1] -5% | inhibition [2] -2% | inhibition [3] -2% | outcome [5] | outcome [6] | outcome [7] | outcome [8]
active: growth inhibition [4] 99%

O=C(N[C@H]1CCN(Cc2ccc(OC3CCN(Cc4ccccc4)CC3)c(Br)c2)C1)c1ccc(Cl)c(Cl)c1
inactive: growth inhibition [1] 30% | inhibition [3] -1% | outcome [5] | outcome [6] | outcome [7] | outcome [8]
active: inhibition [2] 55% | growth inhibition [4] 100%

COc1cccc(CN2CCCC(OC(c3ccccc3)c3ccccc3)C2)c1O (configuration not stated)
inactive: inhibition [2] 19% | inhibition [3] 0% | outcome [5] | outcome [6] | outcome [7] | outcome [8]
active: growth inhibition [1] 73% | growth inhibition [4] 90%

O=C(Nc1ccsc1)Nc1cccc(-c2cccc(-c3nc4ccccc4[nH]3)c2)c1
active: growth inhibition [1] 55% | inhibition [2] 61% | growth inhibition [4] 101%
inactive: inhibition [3] -7% | outcome [5] | outcome [6] | outcome [7] | outcome [8]

CN1CCCN(Cc2cccc(-c3cccc(NC(=O)c4cccc(Cl)c4)c3)c2)CC1
inactive: growth inhibition [1] 20% | inhibition [2] 17% | inhibition [3] -4% | outcome [5] | outcome [6] | outcome [7] | outcome [8]
active: growth inhibition [4] 96%

CC(C)n1ncc2c(C(=O)N3CCCc4ccccc43)cc(-c3ccccc3)nc21
active: growth inhibition [1] 82% | growth inhibition [4] 100%
inactive: inhibition [2] 5% | inhibition [3] 2% | outcome [5] | outcome [6] | outcome [7] | outcome [8]

COc1ccc(CCn2c(=N)c(C(=O)NCc3ccc(C)cc3)cc3c(=O)n4ccccc4nc32)cc1
active: growth inhibition [4] 97%
inactive: growth inhibition [1] 16% | inhibition [2] 13% | inhibition [3] -3% | outcome [5] | outcome [6] | outcome [7] | outcome [8]

CCCC1(NC[C@@H](O)[C@H](Cc2ccccc2)NC(=O)c2cc(NCC)cc(N3CCCCS3(=O)=O)c2)CCC1
active: growth inhibition [1] 86% | growth inhibition [4] 100%
inactive: inhibition [2] -8% | inhibition [3] -1% | outcome [5] | outcome [6] | outcome [7] | outcome [8]

CC(C)Cc1ccc(N2CCN(CCCCNC(=O)c3ccc(NC(=O)c4cc(C(F)(F)F)cc(C(F)(F)F)c4)cc3)CC2)cc1
inactive: inhibition [2] 15% | inhibition [3] -3% | outcome [5] | outcome [6] | outcome [7] | outcome [8]
active: growth inhibition [1] 100% | growth inhibition [4] 100%

Cc1cccc2[nH]c(-c3cccc(-c4ccc(C(=O)N5CCCCC5C(C)O)cc4)c3)nc12 (configuration not stated)
active: growth inhibition [1] 91% | growth inhibition [4] 100%
inactive: inhibition [2] 26% | inhibition [3] -2% | outcome [5] | outcome [6] | outcome [7] | outcome [8]

COc1ccc(NC(=O)N2CCCN(CCCCCNC(=O)/C=C/c3ccc(Cl)cc3)CC2)cc1Cl
inactive: growth inhibition [1] 1% | inhibition [2] 15% | inhibition [3] 1% | outcome [5] | outcome [6] | outcome [7] | outcome [8]
active: growth inhibition [4] 97%

O=C(Nc1ccc(OC2CCN(Cc3ccccc3)C2)c(Cl)c1)c1ccc(F)cc1 (configuration not stated)
inactive: inhibition [2] 7% | inhibition [3] 7% | outcome [5] | outcome [6] | outcome [7] | outcome [8]
active: growth inhibition [1] 87% | growth inhibition [4] 90%

O=C(Nc1ccc(-c2nc3ccccc3[nH]2)cc1)c1ccc(S(=O)(=O)N2CCCCC2)cc1
inactive: growth inhibition [1] 6% | inhibition [2] 23% | inhibition [3] 2% | outcome [5] | outcome [6] | outcome [7] | outcome [8]
active: growth inhibition [4] 95%

CC(=O)N1N=C(c2ccc(Cl)cc2)Sc2c1nc(-c1ccccc1)n2C(C)=O
active: growth inhibition [1] 81% | growth inhibition [4] 105%
inactive: inhibition [2] -3% | inhibition [3] 3% | outcome [5] | outcome [6] | outcome [7] | outcome [8]

NC(N)=Nc1ccc(OCCCCCOc2ccc(N=C(N)N)cc2Br)c(Br)c1
active: growth inhibition [1] 95% | growth inhibition [4] 92%
inactive: inhibition [2] 27% | inhibition [3] 0% | outcome [5] | outcome [6] | outcome [7] | outcome [8]

O=C(C1CCN(c2nnnn2-c2ccccc2)CC1)N1CCc2ccccc2C1
inactive: inhibition [2] -7% | inhibition [3] -9% | outcome [5] | outcome [6] | outcome [7] | outcome [8]
active: growth inhibition [1] 97% | growth inhibition [4] 97%

COc1ccc(N2CCN(CCCNC(=O)c3ccc(NC(=O)c4cc(Cl)cc(Cl)c4)cc3)CC2)c(OC)c1
active: growth inhibition [1] 79% | growth inhibition [4] 101%
inactive: inhibition [2] 21% | inhibition [3] -4% | outcome [5] | outcome [6] | outcome [7] | outcome [8]

CCOc1ccc(C(=O)Nc2cc(Br)c3c(c2)CNCC3)cc1Br
inactive: growth inhibition [1] 21% | inhibition [2] 18% | inhibition [3] 0% | outcome [5] | outcome [6] | outcome [7] | outcome [8]
active: growth inhibition [4] 96%

CN1CCN(CC2(Nc3nccc(NCc4ccc(Cl)cc4Cl)n3)CCCCC2)CC1
inactive: inhibition [3] 0% | outcome [5] | outcome [6] | outcome [7] | outcome [8]
active: growth inhibition [1] 58% | inhibition [2] 98% | growth inhibition [4] 98%

CCN(CC)CCN(Cc1ccc(-c2ccc(C(F)(F)F)cc2)cc1)C(=O)Cn1c(CCc2cc(F)cc(F)c2F)nc(=O)c2ccccc21
inactive: inhibition [2] 36% | inhibition [3] 1% | outcome [5] | outcome [6] | outcome [7] | outcome [8]
active: growth inhibition [1] 77% | growth inhibition [4] 101%

Cc1cccc2[nH]c(-c3ccc(-c4ccc(CNCC(C)C)cc4)cc3)nc12
inactive: inhibition [2] 14% | inhibition [3] -1% | outcome [5] | outcome [6] | outcome [7] | outcome [8]
active: growth inhibition [1] 90% | growth inhibition [4] 100%

Nc1ccc(-c2cnc3[nH]cc(-c4ccc(C(=O)O)cc4)c3c2)cn1
inactive: inhibition [2] 48% | inhibition [3] 1% | outcome [5] | outcome [6] | outcome [7] | outcome [8]
active: growth inhibition [1] 99% | growth inhibition [4] 97%

COc1ccc2c(c1C1CCN(CCCCNC(=O)c3ccc(-c4ccc(Cl)cn4)cc3)CC1)CCCC2
inactive: growth inhibition [1] 49% | inhibition [2] 29% | inhibition [3] -2% | outcome [5] | outcome [6] | outcome [7] | outcome [8]
active: growth inhibition [4] 90%

COc1ccc2nccc([C@@H](O)CN3CCC(NC(=O)c4cc5c(Cl)cc(Cl)cc5[nH]4)CC3)c2c1
active: growth inhibition [1] 98% | growth inhibition [4] 100%
inactive: inhibition [2] 22% | inhibition [3] -3% | outcome [5] | outcome [6] | outcome [7] | outcome [8]

Cc1nc(-c2cccc(NC(C)C(=O)Nc3cc(C(F)(F)F)ccc3N3CCOCC3)c2)cs1 (configuration not stated)
inactive: inhibition [2] 3% | inhibition [3] -2% | outcome [5] | outcome [6] | outcome [7] | outcome [8]
active: growth inhibition [1] 97% | growth inhibition [4] 82%

Cc1ccc(NC(=O)c2ccc3ncccc3c2)cc1OC1CCN(Cc2ccc(F)cc2)CC1
active: growth inhibition [4] 91%
inactive: growth inhibition [1] 22% | inhibition [2] 6% | inhibition [3] 1% | outcome [5] | outcome [6] | outcome [7] | outcome [8]

CC(C)N1CCC(NC(=O)N2CCCN(c3ncnc4cc(-c5ccc(Cl)cc5)sc34)CC2)CC1
inactive: growth inhibition [1] 7% | inhibition [2] 6% | inhibition [3] 7% | outcome [5] | outcome [6] | outcome [7] | outcome [8]
active: growth inhibition [4] 81%

OC(CN1c2ccccc2Sc2ccccc21)CN(C1CCCCC1)C1CCCCC1 (configuration not stated)
active: growth inhibition [1] 96% | growth inhibition [4] 99%
inactive: inhibition [2] 46% | inhibition [3] -5% | outcome [5] | outcome [6] | outcome [7] | outcome [8]

CCCNC(=O)Nc1ccc(N(C)c2ccnc(NC3CC3)n2)cc1
active: growth inhibition [1] 88% | growth inhibition [4] 100%
inactive: inhibition [2] 28% | inhibition [3] -2% | outcome [5] | outcome [6] | outcome [7] | outcome [8]

CC(C)(C)OC(=O)Nc1cccc(-c2csc(N=C(N)N)n2)c1
inactive: inhibition [2] 4% | inhibition [3] 2% | outcome [5] | outcome [6] | outcome [7] | outcome [8]
active: growth inhibition [1] 83% | growth inhibition [4] 97%

CC(C)COc1ccc2ccccc2c1CNCCCCCCNCc1c(OCC(C)C)ccc2ccccc12
inactive: inhibition [3] 2% | outcome [5] | outcome [6] | outcome [7] | outcome [8]
active: growth inhibition [1] 95% | inhibition [2] 99% | growth inhibition [4] 90%

O=S(=O)(c1ccccc1C(F)(F)F)C1C[C@H]2CC[C@@H](C1)N2S(=O)(=O)c1ccc(Cl)c(C(F)(F)F)c1 (some centres not stated)
active: growth inhibition [1] 99% | growth inhibition [4] 97%
inactive: inhibition [2] 4% | inhibition [3] -3% | outcome [5] | outcome [6] | outcome [7] | outcome [8]

CNC(=O)COc1ccc(Nc2nnc(-c3ccc(C)c(S(=O)(=O)NCC4CCCO4)c3)c3ccccc23)cc1 (configuration not stated)
active: growth inhibition [1] 68% | growth inhibition [4] 90%
inactive: inhibition [2] -8% | inhibition [3] 0% | outcome [5] | outcome [6] | outcome [7] | outcome [8]

COc1ccc2[nH]c3ccccc3c(=O)c2c1
inactive: inhibition [2] 0% | inhibition [3] 2% | outcome [5] | outcome [6] | outcome [7] | outcome [8]
active: growth inhibition [1] 75% | growth inhibition [4] 87%

O=C(NCCCc1ccccc1)c1csc(C2CCCN(C(=O)c3ccc(O)c(-c4ccccc4)c3)C2)n1 (configuration not stated)
active: growth inhibition [1] 97% | growth inhibition [4] 97%
inactive: inhibition [2] 5% | inhibition [3] 5% | outcome [5] | outcome [6] | outcome [7] | outcome [8]

COc1cc2nccc(Nc3cccc(Oc4ccccc4)c3)c2cc1OC
inactive: inhibition [2] 25% | inhibition [3] -2% | outcome [5] | outcome [6] | outcome [7] | outcome [8]
active: growth inhibition [1] 95% | growth inhibition [4] 102%

Cc1cc(=O)c(-c2ccc(Sc3ccc(Cl)cc3)cc2)c(C)[nH]1
inactive: inhibition [2] -3% | inhibition [3] -7% | outcome [5] | outcome [6] | outcome [7] | outcome [8]
active: growth inhibition [1] 84% | growth inhibition [4] 92%
